Data reported in PubChem BioAssay.
Unmarked numbers belong to inactive results. Activity calls are given as the source filed them. Cut-off read from the data, not from the text of the source, unless noted: active = inhibition above about 33%; inactive = the rest.

Experiments:
[1] = molecular target: Nuclear receptor coactivator 3 (Homo sapiens) (UniProt Q9Y6Q9); assay: SRC3 coactivator transcriptional activity inhibitors, confirmation, cell-based, luminescence, quadruplicate (AID 588792;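 active = mean inhibition over 43.08%, the solvent-only control mean plus 3 SD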;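 note: 0% = DMSO treated cells and 100% = gossypol at 36 µM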); conditions: HEK293 GAL4-SRC3 luciferase reporter, at 3.6 µM, active compounds read high
Sequence of Nuclear receptor coactivator 3 (Homo sapiens) (Q9Y6Q9 whole entry, looked up, the tested form may be a part): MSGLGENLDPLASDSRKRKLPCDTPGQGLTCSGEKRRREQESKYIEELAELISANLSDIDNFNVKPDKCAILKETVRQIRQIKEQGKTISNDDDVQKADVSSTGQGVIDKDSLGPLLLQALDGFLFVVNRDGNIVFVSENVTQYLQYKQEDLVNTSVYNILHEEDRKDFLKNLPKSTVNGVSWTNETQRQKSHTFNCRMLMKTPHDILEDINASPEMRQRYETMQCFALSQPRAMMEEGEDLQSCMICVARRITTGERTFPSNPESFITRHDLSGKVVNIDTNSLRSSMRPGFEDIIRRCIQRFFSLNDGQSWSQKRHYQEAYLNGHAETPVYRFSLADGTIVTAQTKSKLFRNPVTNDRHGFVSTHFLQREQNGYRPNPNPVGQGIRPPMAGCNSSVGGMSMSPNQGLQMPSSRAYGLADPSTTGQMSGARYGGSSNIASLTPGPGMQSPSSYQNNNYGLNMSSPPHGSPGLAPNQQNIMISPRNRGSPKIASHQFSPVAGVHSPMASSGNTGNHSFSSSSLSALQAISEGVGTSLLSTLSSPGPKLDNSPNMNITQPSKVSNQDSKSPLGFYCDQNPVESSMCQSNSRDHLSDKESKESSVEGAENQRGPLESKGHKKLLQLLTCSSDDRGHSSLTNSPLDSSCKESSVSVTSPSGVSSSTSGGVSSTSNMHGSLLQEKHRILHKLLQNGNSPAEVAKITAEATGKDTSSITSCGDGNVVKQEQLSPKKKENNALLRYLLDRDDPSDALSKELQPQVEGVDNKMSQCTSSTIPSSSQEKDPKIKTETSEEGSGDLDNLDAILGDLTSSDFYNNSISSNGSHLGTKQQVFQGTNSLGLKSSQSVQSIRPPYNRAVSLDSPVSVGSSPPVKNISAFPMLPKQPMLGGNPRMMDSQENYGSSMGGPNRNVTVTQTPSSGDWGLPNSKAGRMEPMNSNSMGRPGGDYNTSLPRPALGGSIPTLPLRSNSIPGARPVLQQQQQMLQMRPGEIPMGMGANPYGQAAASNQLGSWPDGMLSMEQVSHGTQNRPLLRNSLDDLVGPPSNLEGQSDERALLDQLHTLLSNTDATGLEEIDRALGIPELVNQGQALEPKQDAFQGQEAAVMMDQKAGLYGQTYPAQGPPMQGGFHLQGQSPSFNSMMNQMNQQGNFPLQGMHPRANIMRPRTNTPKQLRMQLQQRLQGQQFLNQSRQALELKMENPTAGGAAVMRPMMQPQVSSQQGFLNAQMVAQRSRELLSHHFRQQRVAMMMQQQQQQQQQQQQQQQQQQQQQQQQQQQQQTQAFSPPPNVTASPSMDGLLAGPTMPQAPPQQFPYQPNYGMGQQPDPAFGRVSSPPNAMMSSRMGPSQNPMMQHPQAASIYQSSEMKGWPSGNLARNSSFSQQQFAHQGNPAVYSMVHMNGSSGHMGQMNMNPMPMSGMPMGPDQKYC

[2] = tested on: transactivating tegument protein VP16 (Human herpesvirus 1), Gal4-VP16 luciferase reporter; assay: VP16 transactivation inhibitors, counter-screen for SRC3 inhibitor project, cell-based, luminescence, high throughput (AID 588794; in the data active = inhibition above about 30%); conditions: mammalian cells, VP16-driven luciferase reporter luminescence; at 3.6 µM; active compounds read high
[3] = StAR promoter reporter inhibitors, counter-screen for LRH-1 inverse agonist project, cell-based, luminescence, high throughput (AID 651611; in the data active = inhibition above about 28%); conditions: StAR promoter luciferase reporter counterscreen, at 3.6 µM, active compounds read high
[4] = molecular target: Nuclear receptor subfamily 5 group A member 2 (Homo sapiens) (UniProt O00482); assay: LRH-1 (NR5A2) inverse agonists, retest, confirmation, cell-based, luminescence (AID 651613; in the data active = inhibition above about 42%;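 note: HEK293T cells co-transfected with LRH-1 and StAR promoter luciferase reporter; 0% = vehicle wells and 100% = parental cells lacking receptor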); conditions: cell-based LRH-1 luciferase reporter, inverse agonism; at 3.6 µM; active compounds read high
Sequence of Nuclear receptor subfamily 5 group A member 2 (Homo sapiens) (O00482 whole entry, looked up): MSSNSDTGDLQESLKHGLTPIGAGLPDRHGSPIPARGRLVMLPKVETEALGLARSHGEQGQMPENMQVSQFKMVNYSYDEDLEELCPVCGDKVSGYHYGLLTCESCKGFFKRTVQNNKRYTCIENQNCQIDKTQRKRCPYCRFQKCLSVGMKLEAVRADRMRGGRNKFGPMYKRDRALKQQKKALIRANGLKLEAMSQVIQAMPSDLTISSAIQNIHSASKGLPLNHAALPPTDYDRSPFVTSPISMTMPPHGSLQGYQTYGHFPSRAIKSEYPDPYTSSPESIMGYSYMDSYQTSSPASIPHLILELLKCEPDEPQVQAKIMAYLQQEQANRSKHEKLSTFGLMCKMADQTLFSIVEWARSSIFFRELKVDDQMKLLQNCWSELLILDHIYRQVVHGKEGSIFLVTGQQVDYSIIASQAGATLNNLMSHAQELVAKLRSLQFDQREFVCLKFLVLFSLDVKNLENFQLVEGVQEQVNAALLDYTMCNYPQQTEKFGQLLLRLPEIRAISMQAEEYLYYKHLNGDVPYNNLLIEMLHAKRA

[5] = molecular target: Steroidogenic factor 1 (Homo sapiens) (UniProt Q13285); assay: SF1 (NR5A1) inverse agonists, counter-screen for LRH-1 inverse agonist project, cell-based, luminescence, high throughput (AID 651614; in the data active = inhibition above about 44%;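 note: cells cotransfected with StAR promoter reporter and SF1 expression vector; 0% = vehicle on cells with receptor and 100% = vehicle on cells lacking receptor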); conditions: cell-based SF1 luciferase reporter, at 3.6 µM, active compounds read high
Sequence of Steroidogenic factor 1 (Homo sapiens) (Q13285 whole entry, looked up, the tested form may be a part): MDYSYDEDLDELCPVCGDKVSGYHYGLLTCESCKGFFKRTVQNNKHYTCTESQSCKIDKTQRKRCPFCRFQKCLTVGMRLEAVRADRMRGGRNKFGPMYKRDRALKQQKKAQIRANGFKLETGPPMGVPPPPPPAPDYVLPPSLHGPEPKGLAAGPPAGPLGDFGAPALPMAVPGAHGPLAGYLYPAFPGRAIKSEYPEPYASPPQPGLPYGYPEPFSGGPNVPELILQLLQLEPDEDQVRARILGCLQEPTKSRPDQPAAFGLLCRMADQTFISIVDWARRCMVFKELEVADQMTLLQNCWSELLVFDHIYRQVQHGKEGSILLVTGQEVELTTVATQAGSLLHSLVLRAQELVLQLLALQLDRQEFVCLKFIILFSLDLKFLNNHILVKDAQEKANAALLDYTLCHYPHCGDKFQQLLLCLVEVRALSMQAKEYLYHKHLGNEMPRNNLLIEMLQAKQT

[6] = VP16 transactivation reporter inhibitors, counter-screen for LRH-1 inverse agonist project, cell-based, luminescence, high throughput (AID 651615); conditions: Gal4-VP16 luciferase reporter cells, at 3.6 µM, active compounds read high

C[n+]1c2n(c3ccccc31)N=C(c1ccc(-c3ccccc3)cc1)CS2
inhibition [1]: 36.6%
inhibition [2]: 52.8% (active)
inhibition [3]: 32.7% (active)
inhibition [4]: 87.7% (active)
inhibition [5]: 78.2% (active)
inhibition [6]: 72.8% (active)

N#CC(c1cccc(Cl)c1)c1ccc2c(C(F)(F)F)cc(C(F)(F)F)nc2n1 (stereo not drawn)
inhibition [1]: 59.4% (active)
inhibition [2]: 84% (active)
inhibition [3]: 82.3% (active)
inhibition [4]: 107% (active)
inhibition [5]: 95.5% (active)
inhibition [6]: 88.9% (active)

CCCCCCCCCCCCCCCCn1cc[n+](C)c1
inhibition [1]: 5.39%
inhibition [2]: 31.6% (active)
inhibition [3]: 36% (active)
inhibition [4]: 65.5% (active)
inhibition [5]: 70.5% (active)
inhibition [6]: 64.4% (active)

COc1ccc(Nc2ccncc2[N+](=O)[O-])cc1
inhibition [1]: 41.1%
inhibition [2]: 27.4%
inhibition [3]: 13.4%
inhibition [4]: 75.5% (active)
inhibition [5]: 64.4% (active)
inhibition [6]: 39.3% (active)

COc1ccc2c(c1OC)C(=O)N1c3ccccc3C(=O)N(c3ccccc3F)C21 (stereo not drawn)
inhibition [1]: 17.7%
inhibition [2]: 10.7%
inhibition [3]: 53.5% (active)
inhibition [4]: 48.5% (active)
inhibition [5]: 54.1% (active)
inhibition [6]: 16.9%

CCN(C(C)=O)c1cnc(C=NNC(N)=S)c2ccccc12
inhibition [1]: 39.5%
inhibition [2]: 29.1%
inhibition [3]: 78.7% (active)
inhibition [4]: 75.7% (active)
inhibition [5]: 69.5% (active)
inhibition [6]: 69.3% (active)

CCCOc1ccc(Br)cc1CSC(=N)N
inhibition [1]: 17.9%
inhibition [2]: 33.3% (active)
inhibition [3]: 9.34%
inhibition [4]: 102% (active)
inhibition [5]: 53.8% (active)
inhibition [6]: 83.7% (active)

COc1ccc(C(=O)C2CCCN(Cc3cccn3-c3ccc(Cl)cn3)C2)c(OC)c1 (stereo not drawn)
inhibition [1]: 17.1%
inhibition [2]: 25.5%
inhibition [3]: 19%
inhibition [4]: 47.7% (active)
inhibition [5]: 47.4% (active)
inhibition [6]: 41.2% (active)

Cc1ccc(NC(=O)c2cc(Cl)ccc2[N+](=O)[O-])cc1C
inhibition [1]: 27.3%
inhibition [2]: 18.5%
inhibition [3]: 16.6%
inhibition [4]: 36.5%
inhibition [5]: 34.6%
inhibition [6]: 19.6%

COc1ccc(-c2cn(-c3ccccc3)c3[n+]2CCS3)cc1
inhibition [1]: 15.7%
inhibition [2]: 35.4% (active)
inhibition [3]: 18.2%
inhibition [4]: 61.1% (active)
inhibition [5]: 60.6% (active)
inhibition [6]: 45.1% (active)

Cc1cc(C)cc(NC(=O)c2ccc([N+](=O)[O-])o2)c1
inhibition [1]: 22.4%
inhibition [2]: 2.31%
inhibition [3]: 53% (active)
inhibition [4]: 76.3% (active)
inhibition [5]: 74.7% (active)
inhibition [6]: 20%

CCCCCc1ccc(OCCCC[n+]2cccc(C)c2)c(CCCCC)c1
inhibition [1]: 17.4%
inhibition [2]: 39% (active)
inhibition [3]: 31.7% (active)
inhibition [4]: 74.2% (active)
inhibition [5]: 68.9% (active)
inhibition [6]: 71.2% (active)

O=S(=O)(NCC1CCCO1)c1ccc(-c2ccc(S(=O)(=O)NCC3CCCO3)cc2)cc1 (stereo not drawn)
inhibition [1]: 9.93%
inhibition [2]: 41.9% (active)
inhibition [3]: 24.6%
inhibition [4]: 69.5% (active)
inhibition [5]: 61.2% (active)
inhibition [6]: 56.7% (active)

O=C(N/N=C\c1ccc([N+](=O)[O-])s1)c1cncc(Br)c1
inhibition [1]: 32.5%
inhibition [2]: 22.9%
inhibition [3]: 57.4% (active)
inhibition [4]: 79.7% (active)
inhibition [5]: 72.9% (active)
inhibition [6]: 56.9% (active)

O=C(N/N=C/c1c(O)ccc2ccccc12)c1[nH]ncc1Br
inhibition [1]: 58.8% (active)
inhibition [2]: 53.9% (active)
inhibition [3]: 77.2% (active)
inhibition [4]: 95.8% (active)
inhibition [5]: 83.8% (active)
inhibition [6]: 73.6% (active)

CCN(CC)c1ccc(/C=N/NC(=O)c2c(Cl)cnn2C)c(O)c1
inhibition [1]: 64.2% (active)
inhibition [2]: 72.8% (active)
inhibition [3]: 83% (active)
inhibition [4]: 96.4% (active)
inhibition [5]: 79.9% (active)
inhibition [6]: 60.9% (active)

Cc1ccc(C(=O)C[n+]2cc(-c3ccc(C)cc3)n3c2CCCCC3)cc1
inhibition [1]: 25.2%
inhibition [2]: 53.5% (active)
inhibition [3]: 38% (active)
inhibition [4]: 80.2% (active)
inhibition [5]: 75.7% (active)
inhibition [6]: 70.4% (active)

Cc1ccc(C(=O)Nc2sc3c(c2C(=O)O)CCCC3)o1
inhibition [1]: 17.1%
inhibition [2]: 40% (active)
inhibition [3]: 32.5% (active)
inhibition [4]: 75.9% (active)
inhibition [5]: 78.6% (active)
inhibition [6]: 61.7% (active)
